Source: PubChem (National Center for Advancing Translational Sciences (NCATS))
Compounds with a hit are over-represented: about 9.4% of the library has one in this group of screens.
AMA1-RON2 inh: qHTS for Inhibitors of AMA1-RON; Towards Development of Antimalarial Drug Lead: Primary Screen. AlphaScreen AMA1-biotinylated RON2 peptide binding. Potency, µM (highest dose often 58.2 µM), inactives show at the highest dose activity change, negative = inhibition, usual class: inhibitors. 0.2% of 360,000 active;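 note: 0% = vehicle wells and -100% = peptide control; nearly all actives have a fitted effect of over 45% in size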
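AMA1 (3D7) with his tag at 25 nM final met compounds first, then biotinylated RON2 peptide at 25 nM; detection used donor plus acceptor beads, 10 µg/mL apiece, read by AlphaScreen after 30 min at room temperature.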
SARS PLpro yeast: qHTS of Yeast-based Assay for SARS-CoV PLP; S. cerevisiae expressing SARS-CoV PLpro, growth rescue; 0.19% of 330,000 active; Potency, µM (highest dose often 32.9 µM), for the others: top-dose activity, positive = growth rescue, usual class: activators; AID 485353, 2010; calls by dose curve; note: 0% is about no effect; nearly all actives have a fitted effect of over 55% in size
Pf growth 96h: Primary qHTS for delayed death inhibitors of the malarial parasite plastid, 96 hour incubation; AID 504834, 2011; 6.9% of 320,000 active; P. falciparum luciferase reporter growth, 96 h; Potency, µM (doses to about 28.7 µM), for the others: at the highest dose activity change, negative = inhibition, actives largely listed as inhibitors; note: % is set by controls: 0 for no effect and ±100 for the full control effect
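Luminescence readout: decreased luciferase signal marks inhibited growth of reporter-expressing P. falciparum in infected red cells (2% hematocrit, 0.05% parasitemia final), exposed to compound two generations (96 h, 37 C, 5% CO2).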
Pf growth 48h: Primary qHTS for delayed death inhibitors of the malarial parasite plastid, 48 hour incubation; AID 504832, 2011; 5.9% of 310,000 active; Potency, µM (titrated, usually from 28.7 µM), without a hit: top-dose activity change, negative = inhibition, hits mostly inhibitors; P. falciparum luciferase growth in erythrocytes, 48 h; note: % is set by controls: 0 for no effect and ±100 for the full control effect
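Parasite viability was followed by luminescence of a genomically integrated firefly luciferase. Cultures held 0.1% parasitemia at 2% hematocrit (final), incubated under 5% CO2 at 37 C.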
* marks the source's active call; other numbers are inactive results; ? = inconclusive; . = no result shown; [ ] = dose if it differs, or a comment. Unless noted, calls come from the whole dose curve; as a rule, active = well fitted curve in the direction sought with a large enough effect; inconclusive = small, poorly fitted or top-dose-only effect, or another doubt; inactive = no such curve, though single readings can be large; an effect the other way counts as inactive or inconclusive. Potency is the fitted concentration of half-maximal effect.

SMILES | AMA1-RON2 inh | SARS PLpro yeast | Pf growth 96h | Pf growth 48h
O=[N+]([O-])c1ccc(S(=O)(=O)N2CCN(Cc3ccco3)CC2)cc1 | -12.5% | 1.2% | 59.7% | 12.3%
CC1CCCN(S(=O)(=O)c2cnc[nH]2)C1 (stereo unspecified) | 6.8% | -5.4% | 15.5% | -5.2%
O=C(Cn1c(NCCCO)nc2ccccc21)c1ccc(Cl)cc1 | 0.0% | 2.1% | 0.0% | ?
O=C(CN1C(=O)COc2ccc(Cl)cc21)N1CCCCC1 | -6.1% | 4.3% | -16.5% | ?
CCC(C)N(C(=O)CSc1nc(C)nc2ccccc12)C1CCS(=O)(=O)C1 (stereo unspecified) | 5.6% | -5.3% | 14.7µM* | ?
CC(C)C[C@H](NC(=O)c1nc[nH]c1C(=O)NC1CCN(C(=O)OC(C)(C)C)CC1)C(=O)OC(C)(C)C | 118.5% | -1.5% | 2.33µM* | 1.47µM*
COc1cccc(CC(C(=O)Nc2cc(C)ccc2C)c2nn[nH]n2)c1OC (stereo unspecified) | -10.7% | -0.5% | 13.9%[5.75 µM] | 36.4%
CCN(C(=O)CCS(=O)(=O)c1cccc2nsnc12)c1cccc(C)c1 | 3.1% | 9.5% | -4.8% | -17.4%
O=C(NCCc1cnccn1)C1CCC(=O)N(Cc2ccc(Cl)cc2)C1 (stereo unspecified) | 5.1% | -2.0% | 24.4% | 12.5%
COc1ccc(-c2nc(N)nc(N)n2)c(O)c1 | 22.5% | -1.0% | 22.7% | 43.9%
Oc1ccccc1N1CCN(c2ncnc3scc(-c4ccc(F)cc4)c23)CC1 | -13.3% | . | ? | 13.1µM*
CCOC(=O)[C@H]1[C@H]2COc3cc(OC)ccc3[C@@H]2N2C(=O)c3cc(F)ccc3NC(=O)[C@@]12C | -7.1% | 1.3% | 10.4µM* | 9.28µM*
COc1ccc(CCNC(=O)CSc2ccsc2[N+](=O)[O-])c(OC)c1 | -24.4% | 0.9% | 1.65µM* | ?
COC(=O)C1=C(c2ccc(OC)c(OC)c2)C[C@@H]2CC[C@H]1N2C(=O)N1CCC(C)CC1 | 6.3% | -20.2% | ? | 31.4%
COc1ccc(CCN(C)C2CCCN(S(=O)(=O)N(C)C)C2)cc1OC (stereo unspecified) | -3.9% | . | . | .
O=C(NNC(=S)Nc1ccc(Br)cc1)c1ccccc1Br | 44.5% | 7.4% | 9.28µM* | 46.1%
CCOC(=O)C1CCN(C(=O)CCc2c(C)nc3cc(-c4ccc(OC)cc4OC)nn3c2C)CC1 | 8.1% | -2.9% | ? | 13.1µM*
CC1=C(C(=O)Nc2ccc(C)cc2C)C(c2cccc(Cl)c2)n2nc(C(=O)OC(C)C)nc2N1 (stereo unspecified) | 12.7% | 6.3% | 18.8% | ?
O=C(Cn1ncc2c(=O)oc3ccccc3c21)NCC1CCCO1 (stereo unspecified) | -5.4% | 6.5% | ? | 5.1%
CN1CCN(C2CCN(S(=O)(=O)c3ccc(C(C)(C)C)cc3)CC2)CC1 | 11.2% | -25.4% | -2.2% | 1.4%
COc1cc(C)c(CNCCc2c[nH]c3ccccc23)cc1C | ? | 2.6% | 28.5% | ?
CCC1=C(OC(=O)N(CC)CC)N2C(=O)OC(=NCC(=O)OC)[C@]2(C)[C@H]2C1=CC[C@H]1C(=O)N(CC)C(=O)[C@H]12 | 15.4% | 2.3% | 35.7% | 31.3%
Cc1ccccc1CC1(CO)CCCN(C(=O)c2cc(Cl)ccc2F)C1 (stereo unspecified) | 5.5% | -0.1% | 19.7% | 1.9%
COc1cc(C2C3C(=O)N(c4ccc(F)cc4)C(=O)C3ON2c2ccccc2)ccc1O (stereo unspecified) | 22.9% | -1.0% | 0.0% | 0.7%
CC(=O)c1c(C)[nH]c(C(=O)OCC(=O)Nc2ccc3c(c2)OCCO3)c1C | 2.9%[11.6 µM] | -1.9% | . | .
SMILES | AMA1-RON2 inh | SARS PLpro yeast | Pf growth 96h | Pf growth 48h
Nc1c(C(=O)O)ccc2c1C(=O)c1ccccc1C2=O | -20.2% | -11.2% | 21.4% | 7.1%
COC(=O)C1=C(c2ccccc2OCc2ccccc2)C[C@@H]2CC[C@H]1N2C(=O)NCc1ccc(OC)c(OC)c1 | -12.0% | 1.9% | ? | 13.1µM*
Cc1cc(=O)oc2cc3c(cc12)OCCN3 | -11.9% | 4.1% | 37.0% | 42.8%
COC(=O)C1=C(c2cccc(OCc3ccccc3)c2)C[C@@H]2CC[C@H]1N2C(=O)NCCCOC(C)C | 9.4% | ? | ? | ?
O=C(CCn1nc(-c2ccccc2)ccc1=O)N1CCOCC1 | -8.5% | 2.4% | 1.31µM* | 4.5%
COc1ccc(-c2cc3ncc(-c4ccccc4)c(N)n3n2)cc1 | -3.9% | -0.9% | -47.7% | 211.0%
COc1ccccc1NC(=O)c1ccc2c(c1)N(CC#N)C(=O)C(C)(C)O2 | 10.0% | 6.4% | 11.7µM* | -22.7%
CC(=O)Nc1ccc(N2S(=O)(=O)c3ccccc3S2(=O)=O)cc1 | 1.7% | 1.2% | 11.7µM* | -16.0%
CNC(=O)CSc1nc2cc(S(=O)(=O)Nc3ccccc3OC)ccc2o1 | 40.6% | -2.7% | -16.5% | 14.6%
Cc1ccc(C)c(OCCn2cc(/C=C(\C#N)C(=O)NCC3CCCO3)c3ccccc32)c1 (stereo unspecified) | -15.3% | 17.0% | 1.65µM* | 2.62µM*
O=C(c1ccc2c(c1)OCO2)N1CCC2(CC1)Oc1ccc(Cl)cc1C(=O)C21CC(c2cccnc2)=NO1 (stereo unspecified) | 10.3% | 4.3% | 13.1µM* | 11.7µM*
CCCc1cc(C(=O)NCc2ccco2)no1 | -7.6% | -7.6% | 13.1µM* | .
N=c1c2c(n(Cc3ccc(Cl)cc3)c3c1CCC3)CCC2 | -6.1% | -7.8% | 25.1% | 0.208µM*
O=C(OCC1OC(OC(=O)c2cc(O)c(O)c(OC(=O)c3cc(O)c(O)c(O)c3)c2)[C@@H](OC(=O)c2cc(O)c(O)c(OC(=O)c3cc(O)c(O)c(O)c3)c2)C(OC(=O)c2cc(O)c(O)c(OC(=O)c3cc(O)c(O)c(O)c3)c2)C1OC(=O)c1cc(O)c(O)c(OC(=O)c2cc(O)c(O)c(O)c2)c1)c1cc(O)c(O)c(OC(=O)c2cc(O)c(O)c(O)c2)c1 (stereo partly specified) | . | . | 3.01µM* | 3.38µM*
CCOC(=O)CSc1nnc(-c2c[nH]c3ccccc23)n1CC | 1.1% | -4.6% | -7.9% | .
O=C(CCCN1C(=O)/C(=C/c2ccccc2Cl)SC1=S)NCCCN1CCOCC1 | -4.8% | 0.9% | ? | 11.7µM*
CCC1=C(OC(=O)N(CC)CC)N2C(=O)OC(=NCCOC)[C@]2(Cc2ccccc2)[C@H]2C1=CC[C@H]1C(=O)N(CC)C(=O)[C@H]12 | 6.1% | 4.8% | ? | 13.1µM*
O=C(NCc1ccco1)C1CCN(S(=O)(=O)c2cccc([N+](=O)[O-])c2)CC1 | -8.0% | -1.6% | -10.0% | 9.28µM*
Cc1ccccc1C(=O)NCCc1nnc(SCC(=O)Nc2nc(-c3ccccc3)cs2)n1C | 0.9% | -2.9% | 13.1µM* | -3.5%
Cc1ccc(CS/C(Nc2ccccc2C)=C(\C#N)C(=O)NCc2ccco2)c(C)c1 | 4.4% | 0.8% | 15.1% | 2.33µM*
Cc1cc(C)nc(N/N=C/c2ccccc2)n1 | 40.4% | -4.0% | 16.8% | 18.4%
COc1cc2c(cc1OC)C(CC#N)=NC(C)(C)C2 | -6.3% | -12.9% | ? | .
COC(=O)C1=C(c2ccccc2OCc2ccccc2)C[C@@H]2CC[C@H]1N2C | 0.0% | . | . | .
Cc1ccc2[nH]c(=O)c(-c3nc4ccccn4c3NCc3ccco3)cc2c1 | -3.1% | -3.5% | 4.65µM* | 32.7%
COc1ccc(NC(=O)CCC(=O)N/N=C/c2ccc([N+](=O)[O-])s2)cc1 | 0.7% | -99.1% | ? | 7.38µM*
COc1ccccc1-c1cc(C(F)(F)F)n2ncc(C(=O)N3CCc4ccccc4C3)c2n1 | 22.8% | 0.4% | ? | 2.33µM*
O=C(NNC(=S)Nc1ccc(Br)cc1)c1ccccc1 | 109.6% | -0.3% | ? | 82.0%
